92 compounds from PubChem BioAssay AID449762 (Southern Research Specialized Biocontainment Screening …, 2010) can be followed below.

The campaign covered roughly 330,000 compounds. About 1,900 (0.58%) were called active. Roughly 4% stayed inconclusive and do not appear here. Cut-off read from the data, not from the text of the source: inconclusive = inhibition above about 70% without an active follow-up result; inactive = below that. These entries were drawn from the full list. Potency and affinity values are given separately.

The test in a line: M. tuberculosis growth inhibition, HTS (AID 449762).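 Note: bacterial growth assessed after seven days of incubation.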 Conditions: M. tuberculosis H37Rv growth inhibition, 7H9 media; at 25 µM; active compounds read high.
As a reminder, the inhibition is the change of the read-out against control, counted positive when it falls. With `Cc1nc(-c2c(C(=O)NNC(=O)Nc3c(C)cccc3C)noc2C)cs1`, the inhibition is -5.09% (inactive).
As for `COc1ccc(OC)c(C(=O)NC2CC(C)(C)Cc3c2cnn3-c2ccccc2)c1` (configuration not stated), the inhibition was 12.2% (inactive).
Next, `CC(C)CC(=O)Nc1cccc(NC(=O)c2ccccc2Cl)c1`: 0.24% (inactive); `COc1ccc(CSc2nc3ccccc3c(=O)[nH]2)cc1F`: 2.06% (inactive); `COc1ccc(N2C(=O)NC(=O)/C(=C\c3cn(C)c4ccccc34)C2=O)cc1`: 3.04% (inactive).
In the case of `Cn1cc(C=C2C(=O)NC(=O)NC2=O)c2ccccc21` it was -7.12% (inactive); in that of `COC(=O)c1ccc(C(c2c(N)n(CC(C)C)c(=O)[nH]c2=O)N2CCN(c3ccccc3)CC2)cc1` (configuration not stated), 7.1% (inactive).
Regarding `CCOC(=O)CC(=O)CSc1nnc2c(n1)[nH]c1ccccc12`, the inhibition was 7.32% (inactive).
Turning to `COc1ccc(C2CC(c3c(Cl)cccc3Cl)n3nc(N)nc3N2)cc1` (configuration not stated), the inhibition is -4.95% (inactive).
In the case of `Cc1cc(C)nc(NC(=S)NC(=O)c2ccccc2)n1` it was -0.74% (inactive).
On to `CC1CCN(C(=O)C2CCC(CNc3c(N4CCCCC4)c(=O)c3=O)CC2)CC1` (configuration not stated), for which the inhibition is -6.49% (inactive).
Take `O=C(C1CCC(CNc2c(N3CCCCC3)c(=O)c2=O)CC1)N1CCCC1` (configuration not stated): the inhibition is -1.43% (inactive).
Consider `CC(=O)NCC1CCCN(C(=O)c2ccc(OC3CCN(Cc4ccccn4)CC3)cc2)C1` (configuration not stated), for which the inhibition is 8.85% (inactive).
Next, `CC(Oc1ccc2c3c(c(=O)oc2c1)CCC3)C(=O)NC1CCN(Cc2ccccc2)CC1` (configuration not stated): 5.54% (inactive); `O=C(NCc1ccccc1Cl)c1ccc(S(=O)(=O)Nc2cccc(C(F)(F)F)c2)cc1`: -11.7% (inactive); `S=C(NCc1cccnc1)Nc1ccc(Oc2ccccc2)cc1`: 4.52% (inactive).
In the case of `Clc1ccc(-c2nc(N3CCCCC3)nc3ccccc23)cc1`, the inhibition was 8.31% (inactive).
In the case of `c1ccc(-c2nc(N3CCCCC3)nc3ccccc23)cc1` it was 36.9% (inactive); in that of `COc1cc(OC)cc(C(=O)Nc2cccc(-c3ccc(N4CCOCC4)nn3)c2)c1`, -3.98% (inactive); in that of `COc1ccc(C(=O)NNC(=O)c2ccc(S(=O)(=O)N3CCOCC3)cc2)cc1`, 0.01% (inactive).
Turning to `CCCN1C(=O)C2(SC(NC(C)=O)=NN2C(C)=O)c2cc(C)ccc21` (configuration not stated), the inhibition was -6.76% (inactive).
In the case of `COc1cc(F)ccc1S(=O)(=O)N1CCN(C23CC4CC(CC(C4)C2)C3)CC1` it was 9.71% (inactive); in that of `COc1ccc(OC)c(S(=O)(=O)N2CCN(C34CC5CC(CC(C5)C3)C4)CC2)c1`, 2.72% (inactive).
In the case of `Oc1[nH]c2ccc(Br)cc2c1N=NC(=S)N1CCOCC1`, the inhibition is 7.05% (inactive).
In the case of `NC(=S)N=Nc1c(O)[nH]c2ccccc12` it was -9.66% (inactive); in that of `CCc1ccc(NC(=O)c2cc(CC(C)C)on2)cc1`, 4.83% (inactive).
In the case of `CCCc1cc(C(=O)Nc2ccc(C(C)=O)cc2)no1`, the inhibition was 29.9% (inactive).
In the case of `CCOc1ccc(C(=S)N2CCN(C)CC2)cc1` it was -1.09% (inactive).
In the case of `CCc1nc(C)cn1S(=O)(=O)c1cc(Cl)c(OC)cc1Cl` it was -6.76% (inactive); in that of `CCN(CC)C(=O)c1ccc2c(c1)N(Cc1ccccc1)C(=O)CS2=O` (configuration not stated), 0.11% (inactive); in that of `Cc1ccc(C(=O)Nc2cccc(C(F)(F)F)c2)cc1NC(=O)c1nccn1C`, -2.57% (inactive).
For the compound `CC(=O)c1ccccc1NC(=O)COC(=O)CCC1CCCC1`, the inhibition is 9.67% (inactive).
In the case of `CC(C)/C=C1\CC/C(=C\c2cccnc2)C1=O` it was 11% (inactive); in that of `O=C1/C(=C/c2cccnc2)CC/C1=C\c1cccnc1`, -0.97% (inactive).
Consider `COc1cc(/C=C/C(=O)OC(C)C(=O)Nc2ccc(Cl)cn2)ccc1OC(F)F` (configuration not stated), for which the inhibition is 28.3% (inactive).
Regarding `COc1ccc(Nc2nc(Cl)nc(NCc3ccco3)n2)c(OC)c1`, the inhibition is -5.12% (inactive).
Next, `Cc1noc(NS(=O)(=O)c2ccc(NC(=O)/C=C/c3ccc(C(C)C)cc3)cc2)c1C`: -12.3% (inactive); `CCN(CC)c1ccc(C=C2C(=O)N(C)C(=S)N(C)C2=O)o1`: 1.5% (inactive); `CC(C)N1C(=O)S/C(=C\c2ccc(-c3ccc(Cl)c(C(=O)O)c3)o2)C1=O`: 4.73% (inactive).
With `NC(=O)CN1CCCC1c1ccc2c(c1)OCCO2` (configuration not stated), the inhibition was -1.31% (inactive).
For the compound `CC(=O)c1ccc(OCC(=O)N2CCCC2c2ccc3c(c2)OCCCO3)cc1` (configuration not stated), the inhibition was -12.4% (inactive).
Next, `CCc1nnc(NC(=O)CN2CCN(Cc3cccc(F)c3)CC2)s1`: 13.7% (inactive); `COc1ccc(NS(=O)(=O)c2cccc(C(=O)NCc3ccccn3)c2)cc1`: -5.64% (inactive).
Next, `O=C(CCn1cnnn1)Nc1ccc(Cl)cc1Cl`: -5.53% (inactive).
Next, `O=C(CN1CCCC1)Nc1ccc([N+](=O)[O-])cc1`: 4.32% (inactive); `O=C(CN1CCCCC1)Nc1nnc(-c2ccccc2)s1`: 5.25% (inactive); `O=C(OCC(=O)N1CCCC1)c1ccc(Cl)c([N+](=O)[O-])c1`: -6.77% (inactive).
With `COc1ccccc1N1CCN(c2ccc3ccccc3n2)CC1`, the inhibition is 1.84% (inactive).
In the case of `COc1ccccc1N1CCN(c2ccc(Cl)nn2)CC1` it was 0.36% (inactive); in that of `CCCNC(=O)NC(=O)COC(=O)c1cccc(NS(=O)(=O)c2ccc(F)c(F)c2)c1`, 5.38% (inactive).
For the compound `CC1(C2CC2)NC(=O)N(CC(=O)N2CCN(c3ccccc3)CC2)C1=O` (configuration not stated), the inhibition is -0.6% (inactive).
As for `Nc1nc(-c2ccco2)nn1C(=O)CCc1ccccc1`, the inhibition is 6.17% (inactive).
For `CC(=O)c1ccc(NC(=O)C2=CC(c3cccs3)=NS(=O)(=O)N2C)cc1`, the inhibition was 2.16% (inactive).
Next, `O=c1[nH]c(Nc2ccccc2)cc2ccccc12`: 0.07% (inactive); `O=c1[nH]c(Nc2ccc(F)cc2)cc2ccccc12`: -14.1% (inactive).
Next, `CC(=O)Nc1ccc(NC2=CC(=O)c3ccccc3C2=O)cc1`: 3.89% (inactive).
For the compound `NS(=O)(=O)c1ccc(NC2=CC(=O)C(=O)c3ccccc32)cc1`, the inhibition is 11.2% (inactive).
In the case of `COC(=O)CN(c1ccc(C)cc1)S(=O)(=O)c1c(C)[nH]c(=O)[nH]c1=O` it was -6.71% (inactive); in that of `C=CCSc1nnc(NC(=O)c2ccc(N3CCCC3=O)cc2)s1`, -1.46% (inactive); in that of `C=CC[C@H](CC(=O)NCCO)C(=O)NC[C@@H](OC(=O)[C@@H](CC=C)CC(=O)OC(C)(C)C)c1ccccc1`, -4.9% (inactive).
Next, `Cc1ccc(S(=O)(=O)N2CCN(c3ccc(C(F)(F)F)cc3[N+](=O)[O-])CC2)cc1`: 16% (inactive); `Cc1cc(N2CCN(c3ccc([N+](=O)[O-])c4cccnc34)CC2)c2ccccc2n1`: -7.93% (inactive).
For the compound `CCC1(CC)C(=O)N(Cc2ccccc2)C(=O)N(Cc2ccccc2)C1=O`, the inhibition is -1.75% (inactive).
With `CCN(c1ccccc1)S(=O)(=O)c1ccc(OC)c(NC(=O)Cc2ccccc2OC)c1`, the inhibition was -3.76% (inactive).
Regarding `CCN(CCNC(=O)C1CC(=O)N(CCc2ccccc2)C1)c1ccccc1` (configuration not stated), the inhibition was -5.61% (inactive).
Consider `CCOc1ccc(/C=N/NC(=S)NC2CC3CC2C2C=CCC32)cc1` (configuration not stated), for which the inhibition was 7.16% (inactive).
With `COc1cccc(/C=N/NC(=S)NC2CC3CC2C2C=CCC32)c1O` (configuration not stated), the inhibition was -6.6% (inactive).
In the case of `CC1CCCCC12NC(=O)N(CC(=O)NNC(=O)c1ccc(Br)cc1)C2=O` (configuration not stated) it was 1.45% (inactive); in that of `CCSc1nnc(NC(=O)CSC2=NN3CCCC(=O)N=C3S2)s1`, 2.54% (inactive); in that of `CN(c1cccc(NC(=O)Cc2ccccc2)c1)S(C)(=O)=O`, 5.18% (inactive).
For the compound `O=C(NC(C(=O)N/N=C/c1ccncc1)c1n[nH]c(=O)c2ccccc12)c1ccccc1` (configuration not stated), the inhibition is 2.1% (inactive).
For `O=C(NC(C(=O)N/N=C/c1ccccc1)c1n[nH]c(=O)c2ccccc12)c1ccccc1` (configuration not stated), the inhibition is 2.9% (inactive).
Take `COc1ccc(CC(=O)Nc2ccccc2N2CCCC2)cc1`: the inhibition is 0.8% (inactive).
In the case of `Cc1ccc(C2CC(=O)C=C(O)C2)cc1` (configuration not stated) it was 9.89% (inactive).
In the case of `COc1ccc(CNC(=O)NCCc2c[nH]c3ccccc23)cc1` it was 9.15% (inactive); in that of `CSc1ccccc1NC(=O)COc1nsnc1N1CCOCC1`, 2.19% (inactive); in that of `Cc1cccc(NC(=O)CSc2nc(N)c(NC(=O)c3ccccc3F)c(=O)[nH]2)c1`, -17.1% (inactive).
As to `COC(=O)c1ccc2[nH]c(C(C)(C)O)c(C)c2c1`, the inhibition was -3.19% (inactive).
In the case of `c1ccc(C2Oc3ccccc3C3CC(c4cccs4)=NN32)cc1` (configuration not stated) it was -7.12% (inactive); in that of `COc1ccc(C2=NN3C(C2)c2ccccc2OC3c2cccs2)cc1` (configuration not stated), -3.24% (inactive); in that of `COC(=O)COc1cc(=O)oc2ccc(NS(=O)(=O)c3ccccc3)cc12`, 11.6% (inactive).
Next, `Cn1cc(C(=O)c2cccc(Cl)c2Cl)cc1C#N`: -7.62% (inactive).
As for `Cc1ccc([N+](=O)[O-])cc1N(CC(=O)NC1CCCC1)S(C)(=O)=O`, the inhibition is -1.93% (inactive).
Take `COc1ccc(C)cc1NS(=O)(=O)c1ccc(NC(=O)CN(c2cc([N+](=O)[O-])ccc2C)S(C)(=O)=O)cc1`: the inhibition is 0.68% (inactive).
In the case of `CCN1CCN(C(c2cc(OC)c(OC)c(OC)c2)c2nnnn2C(C)C)CC1` (configuration not stated) it was -6.3% (inactive); in that of `CCN1C(=NCCc2cccnc2)N[C@@H](c2ccccc2)[C@H](C(=O)OC)[C@H]1C`, -0.82% (inactive).
Next, `CCN1C(=NCCc2ccc([N+](=O)[O-])cc2)N[C@@H](c2ccccc2)[C@H](C(=O)OC)[C@H]1C`: -8.81% (inactive); `COc1ccc(Nc2oc(-c3ccccc3)nc2C#N)cc1`: -0.48% (inactive).
As to `COC(=O)c1ccc(N2CCN(c3ccccc3)CC2)nc1`, the inhibition was -3.88% (inactive).
In the case of `FC(F)(F)c1ccc(-n2cnc3ccccc32)nc1` it was -0.78% (inactive); in that of `Cc1c(Nc2nc(-c3ccccc3)cs2)c(=O)n(-c2ccccc2)n1C`, 0.86% (inactive); in that of `CCOC(=O)c1c(NC(=O)c2cc3n(n2)C(C(F)(F)F)CC(c2ccccc2)N3)sc(C)c1C` (configuration not stated), -4.24% (inactive).
